PI4K2A block = qHTS for small molecular inhibitors of PI4K2A; purified PI4K2A, ADP-Glo luminescence, 1 h; active compounds read low; activity change, negative = inhibition, % at 76.9 µM; 420,000 tested, 0.13% active; AID 1346378, 2018; in the data active = activity change below about -50%; inconclusive = mostly about -30% to -49%;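 also: -100% = wells without enzyme as full effect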
Target sequence (Q9BTU6 whole entry, looked up): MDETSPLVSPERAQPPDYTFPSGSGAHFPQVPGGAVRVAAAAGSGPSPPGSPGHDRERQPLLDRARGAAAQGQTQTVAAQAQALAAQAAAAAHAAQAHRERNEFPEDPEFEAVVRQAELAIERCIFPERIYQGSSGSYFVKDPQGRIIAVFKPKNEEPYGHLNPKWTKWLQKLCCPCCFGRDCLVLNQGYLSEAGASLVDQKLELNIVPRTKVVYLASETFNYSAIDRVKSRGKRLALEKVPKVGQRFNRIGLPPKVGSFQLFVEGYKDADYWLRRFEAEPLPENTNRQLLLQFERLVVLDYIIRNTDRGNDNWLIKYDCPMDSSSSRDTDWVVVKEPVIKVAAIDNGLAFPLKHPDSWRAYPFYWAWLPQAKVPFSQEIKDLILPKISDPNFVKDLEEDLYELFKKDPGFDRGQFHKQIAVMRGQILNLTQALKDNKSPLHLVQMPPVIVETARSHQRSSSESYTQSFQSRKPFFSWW
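PI4K2A activity was measured by ADP-Glo luminescence: enzyme (4 ug/mL stock) and phosphatidylinositol (1.2 mM stock) in Tris pH 7.5/MgCl2/EGTA/Triton X-100 buffer were reacted with ATP (300 microM stock) for one hour at ambient temperature.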
CtBP-E1A blk = qHTS Assay for Inhibitors of the CtBP/E1A Interaction; CtBP / adenovirus E1A interaction (AlphaScreen); AlphaScreen GST-E1A/His-CtBP binding, 1536-well; active compounds read low; activity change, % (no concentration beside the values); 340,000 tested, 0.49% active; AID 651724, 2012
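Protein mix (5X: 125 nM each GST-E1A, His-CtBP) was incubated with pinned compound 2 h at 37 deg C in dark, in 50 mM Tris pH 8.0 buffer with 300 mM NaCl. Glutathione donor and nickel acceptor beads followed; AlphaScreen signal read after 1 h.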
CCT chaperon mod = High-Throughput Screening for Modulators of Cytosolic Chaperonin Activity. purified chaperonin ATPase assay, HTRF ADP detection, 30 min. activity change, % (no concentration beside the values), hits read low. 360,000 tested, 0.3% active; in the data active = activity change below about -30%
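Nucleotide hydrolysis assay: TRiC at 20–40 nM final (set by batch activity) with 10 uM ATP, 30 min at 37 °C, in presence of 76 uM compound. Detection by competitive ADP HTRF, 30 min ambient.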
Six1-Eya2 inh = qHTS Assay for Inhibitors of the Six1/Eya2 Interaction; Homeobox protein SIX1 (Homo sapiens) + Protein phosphatase EYA2 (Homo sapiens), …; 360,000 tested, 0.56% active; AlphaScreen GST-Six1/His-Eya2 binding, biochemical; active compounds read low; AID 651725, 2012; activity change, % (concentration not given with the values)
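AlphaScreen luminescence read after one hour at 37 °C in darkness. Pin-transferred compounds met GST-Six1 and His-Eya2 protein (5X stock 250 nM/500 nM) plus glutathione donor and Ni-chelate acceptor beads (5X, 50 ug/mL).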
Eya2 inh = qHTS Assay for Inhibitors of the Phosphatase Activity of Eya2. recombinant Eya2, OMFP fluorescence dephosphorylation (OMFP is methylfluorescein phosphate). Potency, µM (titrated, usually from 76.9 µM), inactives show top-dose activity, negative = inhibition, usual class: inhibitors. 330,000 tested, 0.006% active. AID 488837, 2010; active = well fitted inhibition curve with a large enough effect; inconclusive = small, poorly fitted or top-dose-only effect, or effect the other way; also: potency is read from the fitted curve at half-maximal effect
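Eya2 protein (added as 0.2 uM solution) was preincubated with compound for 10 min at ambient temperature in 50 mM HEPES pH 7.5, 50 mM NaCl, 5 uM MgCl2, 0.05% BSA, 1 mM DTT. OMFP (added at 50 uM) then reacted 10 min; fluorescence read at 485/525 nm.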
Active calls of the source: *. Only some compounds are listed: those with a hit (about 0.97% of all), similar ones and a draw of the others. Rule as the data show it, unless noted: active = activity change below about -65%; inconclusive = mostly about -30% to -63%; inactive = weaker than that. Unless noted, % is scaled to controls: 0 for no effect and ±100 for the full control effect.

Results for COc1cccc(Cn2c(CNS(=O)(=O)c3ccc(F)c(Cl)c3)nc3cccnc32)c1 ?
PI4K2A block: -9

What do the screens show for `CCCCOc1ccc(NC(=O)CSc2cccc3cccnc23)cc1`?
PI4K2A block: 3; CtBP-E1A blk: -88*; CCT chaperon mod: 0; Six1-Eya2 inh: inconclusive; Eya2 inh: -5%

Results for COc1ccc(/C=N/NC(=O)CNC(=O)COc2ccccc2)cc1 ?
PI4K2A block: -1; CtBP-E1A blk: 2; CCT chaperon mod: -4; Six1-Eya2 inh: 3; Eya2 inh: -8%

How did Oc1ccc(C=NNC(=S)Nc2ccccc2)nc1 do in these assays?
PI4K2A block: -26; CtBP-E1A blk: -76*; CCT chaperon mod: 1; Six1-Eya2 inh: -97*

Results for N#C/C(=C/c1ccc(N2CCCCCC2)o1)c1cccc(F)c1 ?
PI4K2A block: 5; CtBP-E1A blk: -9; CCT chaperon mod: -3; Six1-Eya2 inh: -15; Eya2 inh: 22%

What do the screens show for `COC(=O)/C(=C\c1ccc([N+](=O)[O-])cc1)NC(=O)c1ccccc1`?
PI4K2A block: 2; CtBP-E1A blk: -91*; CCT chaperon mod: -3; Six1-Eya2 inh: -25

What do the screens show for `CC1Cc2cc(/C(O)=C3/C(=O)C(=O)N(Cc4cccnc4)C3c3cccc(O)c3)ccc2O1` (configuration not stated)?
PI4K2A block: -8; CCT chaperon mod: -79*; Six1-Eya2 inh: -13; Eya2 inh: 5%

What do the screens show for `CCOC(=O)N1CCC(NC(=O)c2ccc3c(c2)N(Cc2ccc(F)cc2)C(=O)c2ccccc2S3(=O)=O)CC1`?
PI4K2A block: -4

How did Cc1cc(C)cc(NC(=O)CSc2nc(N)c(NC(=O)c3ccc(Br)o3)c(=O)[nH]2)c1 do in these assays?
PI4K2A block: -1; CtBP-E1A blk: 0; CCT chaperon mod: 2; Six1-Eya2 inh: -18; Eya2 inh: 4%

How did CCCCN(CC)CCCNC(=O)c1cn(CC)c2ccc(S(=O)(=O)N3CCc4ccccc4C3)cc2c1=O do in these assays?
PI4K2A block: 0; CtBP-E1A blk: -13; CCT chaperon mod: -1; Six1-Eya2 inh: 6; Eya2 inh: -1%

How did Cc1ccc(NC(=O)CS(=O)CC(=O)N(CC(=O)NC2CCCC2)c2cc(C)ccc2C)cc1 (configuration not stated) do in these assays?
PI4K2A block: 4; CtBP-E1A blk: 0; CCT chaperon mod: -93*; Six1-Eya2 inh: 4; Eya2 inh: 5%

What do the screens show for `O=C(NCCO)[C@H](Cc1ccccc1)NC1(C(=O)NCCN2CCOCC2)CCCCC1`?
PI4K2A block: -1

What do the screens show for `O=C(Cc1ccccc1)N/N=C/c1cccnc1`?
PI4K2A block: -2; CtBP-E1A blk: 10; CCT chaperon mod: 0; Six1-Eya2 inh: 1; Eya2 inh: 8%

What do the screens show for `Cc1noc(/C=C/c2cccs2)c1S(=O)(=O)N1CCC(C(=O)NCc2ccccc2Cl)CC1`?
PI4K2A block: 8

What do the screens show for `CCOc1ccccc1/C=N/NC(=O)CSc1n[nH]c(=O)[nH]c1=O`?
PI4K2A block: -1; CCT chaperon mod: -2; Six1-Eya2 inh: -5; Eya2 inh: 2%

Results for CCC1C(=O)C(CC)C(c2ccccc2)NC1c1ccccc1 (configuration not stated) ?
PI4K2A block: -7; CtBP-E1A blk: 20; CCT chaperon mod: -50*; Six1-Eya2 inh: 15; Eya2 inh: -19%

How did CCOC(=O)COc1ccc(CC)cc1C(=O)c1ccn2nc(-c3ccc(Cl)cc3)cc2n1 do in these assays?
PI4K2A block: 4

What do the screens show for `COc1cccc(/C=N/NC(=S)Nc2cccc(C(=O)O)c2)c1O`?
PI4K2A block: -16; CtBP-E1A blk: -91*; CCT chaperon mod: -1; Six1-Eya2 inh: -92*; Eya2 inh: 5%

Results for CN(Cc1ccccc1)C(=S)Nc1ccc(OC(F)F)cc1 ?
PI4K2A block: -3; CtBP-E1A blk: -9; CCT chaperon mod: -2; Six1-Eya2 inh: -10; Eya2 inh: -4%

What do the screens show for `Cc1ccccc1N=Nc1ccc(O)c2ncccc12`?
PI4K2A block: -3; CtBP-E1A blk: -26; CCT chaperon mod: -3; Six1-Eya2 inh: inconclusive; Eya2 inh: 11%

How did CCOC(=O)c1oc2c(c1C)/C(=N/O)CCC2 do in these assays?
PI4K2A block: 19; CtBP-E1A blk: -3; CCT chaperon mod: -1; Six1-Eya2 inh: -83*; Eya2 inh: -8%

How did O=C1c2ccccc2-c2onc3c(N4CCN(CCO)CC4)cc(N4CCN(C(=O)c5ccco5)CC4)c1c23 do in these assays?
PI4K2A block: inconclusive; CtBP-E1A blk: -75*; CCT chaperon mod: 1; Six1-Eya2 inh: inconclusive; Eya2 inh: 20%

What do the screens show for `Clc1cccc(-c2cccc3nccn23)c1Cl`?
PI4K2A block: -6; CtBP-E1A blk: 5; CCT chaperon mod: -2; Six1-Eya2 inh: 12

Results for Cc1ccc(S(=O)(=O)C2(C(=O)Nc3ccc(Cl)c(C(F)(F)F)c3)CC2)cc1 ?
PI4K2A block: -6

How did O=C(O)c1ccccc1NCCc1ccccc1 do in these assays?
PI4K2A block: 2

What do the screens show for `C[C@@H](NCCCc1cccc(C(F)(F)F)c1)c1cccc2ccccc12`?
PI4K2A block: -1

How did Cc1nc(SCC(=O)Nc2ccccc2C)cc(-c2ccccc2)n1 do in these assays?
PI4K2A block: -1

What do the screens show for `O=C(Nc1nccs1)c1nc[nH]c1C(=O)N1CCN(c2ccccc2)CC1`?
PI4K2A block: -11; CtBP-E1A blk: -71*; CCT chaperon mod: 0; Six1-Eya2 inh: -78*; Eya2 inh: 9%

Results for COc1ccc(CC(N)c2csc(Nc3cc(Oc4ccccc4)ncn3)n2)cc1 (configuration not stated) ?
PI4K2A block: 0; CtBP-E1A blk: -19; CCT chaperon mod: -36*; Six1-Eya2 inh: -9

What do the screens show for `COc1cc(C(C)=O)ccc1OCC(=O)Nc1ccc(Cl)c(S(=O)(=O)N2CCOCC2)c1`?
PI4K2A block: -1; CtBP-E1A blk: -13; CCT chaperon mod: -98*; Six1-Eya2 inh: -14; Eya2 inh: 6%

Results for Cc1cccc(C)c1NC(=O)CSc1nnc(-c2ccco2)c(-c2ccco2)n1 ?
PI4K2A block: -22; CtBP-E1A blk: -26; CCT chaperon mod: -2; Six1-Eya2 inh: -67*; Eya2 inh: -13%

How did O=C(CN1CCN(Cc2ccccc2)CC1)N/N=C/c1cccnc1 do in these assays?
PI4K2A block: 0; CCT chaperon mod: -36*; Six1-Eya2 inh: 2; Eya2 inh: 16%

High-throughput results as filed in PubChem BioAssay.
